# PubChem BioAssay (Tox21)
# Results filed as inconclusive are left out. Where a call stands in place of a potency, no number is given. Activity calls are given as the source filed them. Calls come from the whole dose curve; as a rule, active = well fitted curve in the direction sought with a large enough effect in the repeat runs; inconclusive = weak or mixed curves; inactive = no such curve, though single readings can be large; an effect the other way counts as inactive or inconclusive.
# How the values were obtained:
# [1] = molecular target: Cytochrome P450 2C19 (Homo sapiens) (UniProt P33261); assay: Cytochrome P450 Family 2 Subfamily C Member 19 (CYP2C19) small molecule antagonists: luciferase reporter qHTS assay (AID 1671197); details: P450-Glo CYP2C19 enzyme, luciferin luminescence, 1 h; series mostly up to 115 µM; note: nearly all actives have a fitted effect of over 65% in size; note: potency is the fitted concentration of half-maximal effect
# Procedure, shortened: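 Relative luminescence units recorded 20 min after the detection reagent stopped a 1 h, 37C CYP2C19 reaction on proluciferin substrate, which was started by NADPH regeneration following 10 min room-temperature compound preincubation; ketoconazole positive control.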
# [2] = molecular target: Cytochrome P450 2C9 (Homo sapiens) (UniProt P11712); assay: Cytochrome P450 Family 2 Subfamily C Member 9 (CYP2C9) small molecule antagonists: luciferase reporter qHTS assay (AID 1671198); details: P450-Glo CYP2C9 enzyme assay, luciferin luminescence; series mostly up to 115 µM; note: nearly all actives have a fitted effect of over 50% in size; note: potency is the fitted concentration of half-maximal effect
# Procedure, shortened: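 CYP2C9 activity was measured with a P450-Glo proluciferin substrate. Enzyme–substrate mix was held with compound for 10 min at room temperature, then NADPH regeneration solution was added for 1 h at 37C. Luciferin product was read as luminescence.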
# [3] = molecular target: Voltage-gated inwardly rectifying potassium channel KCNH2 (Homo sapiens) (UniProt Q12809); assay: Human Ether-a-go-go-Related Gene (hERG) channel small molecule antagonists: fluorescence cell-based qHTS assay (AID 1671200); details: hERG-U2OS cells, FluxOR thallium flux fluorescence; series mostly up to 76.8 µM;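 note: hERG-expressing U2OS cells given a thallium stimulus after FluxOR II dye loading; nearly all actives have a fitted effect of over 50% in size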
# Procedure, shortened: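 Read-out: thallium influx as a surrogate for potassium, tracked as fluorescence (480 nm ex/540 nm em) every second for 2 min after Stimulus Buffer addition in dye-loaded hERG-U2OS cells.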
# [4] = molecular target: Cytochrome P450 3A4 (Homo sapiens) (UniProt P08684); assay: Cytochrome P450 Family 3 Subfamily A Member 4 (CYP3A4) small molecule antagonists: luciferase reporter qHTS assay (AID 1671201); details: P450-Glo CYP3A4 enzyme, luciferin luminescence, 1 h; series mostly up to 115 µM; note: nearly all actives have a fitted effect of over 50% in size; note: potency is the fitted concentration of half-maximal effect
# Procedure, shortened: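 Luminescent readout (RLU) proportional to CYP3A4 activity, from luciferin generated off a proluciferin substrate. Enzyme–substrate mix plus compound 10 min at room temp, NADPH regeneration 1 h, detection reagent 20 min.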
# [5] = molecular target: Cytochrome P450 1A2 (Homo sapiens) (UniProt P05177); assay: Cytochrome P450 Family 1 Subfamily A Member 2 (CYP1A2) small molecule antagonists: luciferase reporter qHTS assay (AID 1671199); details: P450-Glo CYP1A2 enzyme, luciferin luminescence, 1 h; series mostly up to 115 µM; note: nearly all actives have a fitted effect of over 50% in size
# Procedure, shortened: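 Read-out is luminescence from luciferin detection reagent (20 min) proportional to CYP1A2 activity; compounds in DMSO preincubated 10 min with enzyme and proluciferin substrate, then NADPH regeneration solution, 1 h, room temperature.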
# Sequence of Cytochrome P450 3A4 (Homo sapiens) (P08684 whole entry, looked up): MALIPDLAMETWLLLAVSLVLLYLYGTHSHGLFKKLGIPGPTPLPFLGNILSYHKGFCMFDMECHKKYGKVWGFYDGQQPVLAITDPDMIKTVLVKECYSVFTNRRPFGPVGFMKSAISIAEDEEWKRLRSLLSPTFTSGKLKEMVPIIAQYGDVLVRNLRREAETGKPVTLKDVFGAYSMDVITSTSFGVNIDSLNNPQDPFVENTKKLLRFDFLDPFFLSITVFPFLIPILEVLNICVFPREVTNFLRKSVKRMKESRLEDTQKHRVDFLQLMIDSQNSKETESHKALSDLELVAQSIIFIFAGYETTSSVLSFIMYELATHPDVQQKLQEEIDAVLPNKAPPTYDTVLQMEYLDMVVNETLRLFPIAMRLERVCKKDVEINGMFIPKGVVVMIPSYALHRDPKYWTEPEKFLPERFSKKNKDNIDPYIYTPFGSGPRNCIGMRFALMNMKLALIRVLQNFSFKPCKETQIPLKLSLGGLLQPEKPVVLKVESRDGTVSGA
# Sequence of Cytochrome P450 2C19 (Homo sapiens) (P33261 whole entry, looked up): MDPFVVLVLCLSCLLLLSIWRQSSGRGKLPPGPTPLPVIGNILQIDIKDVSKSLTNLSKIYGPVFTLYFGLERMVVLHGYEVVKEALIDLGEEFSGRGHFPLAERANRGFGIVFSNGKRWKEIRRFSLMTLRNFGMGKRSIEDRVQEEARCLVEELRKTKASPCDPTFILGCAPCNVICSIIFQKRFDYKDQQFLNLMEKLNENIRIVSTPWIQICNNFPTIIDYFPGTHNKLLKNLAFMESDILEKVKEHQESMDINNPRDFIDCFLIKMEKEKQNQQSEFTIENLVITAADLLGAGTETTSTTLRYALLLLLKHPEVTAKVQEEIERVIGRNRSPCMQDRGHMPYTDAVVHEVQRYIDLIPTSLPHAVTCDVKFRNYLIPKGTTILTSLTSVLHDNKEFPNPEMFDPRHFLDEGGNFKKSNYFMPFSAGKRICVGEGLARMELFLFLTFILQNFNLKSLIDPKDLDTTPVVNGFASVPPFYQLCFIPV
# Sequence of Voltage-gated inwardly rectifying potassium channel KCNH2 (Homo sapiens) (Q12809 whole entry, looked up): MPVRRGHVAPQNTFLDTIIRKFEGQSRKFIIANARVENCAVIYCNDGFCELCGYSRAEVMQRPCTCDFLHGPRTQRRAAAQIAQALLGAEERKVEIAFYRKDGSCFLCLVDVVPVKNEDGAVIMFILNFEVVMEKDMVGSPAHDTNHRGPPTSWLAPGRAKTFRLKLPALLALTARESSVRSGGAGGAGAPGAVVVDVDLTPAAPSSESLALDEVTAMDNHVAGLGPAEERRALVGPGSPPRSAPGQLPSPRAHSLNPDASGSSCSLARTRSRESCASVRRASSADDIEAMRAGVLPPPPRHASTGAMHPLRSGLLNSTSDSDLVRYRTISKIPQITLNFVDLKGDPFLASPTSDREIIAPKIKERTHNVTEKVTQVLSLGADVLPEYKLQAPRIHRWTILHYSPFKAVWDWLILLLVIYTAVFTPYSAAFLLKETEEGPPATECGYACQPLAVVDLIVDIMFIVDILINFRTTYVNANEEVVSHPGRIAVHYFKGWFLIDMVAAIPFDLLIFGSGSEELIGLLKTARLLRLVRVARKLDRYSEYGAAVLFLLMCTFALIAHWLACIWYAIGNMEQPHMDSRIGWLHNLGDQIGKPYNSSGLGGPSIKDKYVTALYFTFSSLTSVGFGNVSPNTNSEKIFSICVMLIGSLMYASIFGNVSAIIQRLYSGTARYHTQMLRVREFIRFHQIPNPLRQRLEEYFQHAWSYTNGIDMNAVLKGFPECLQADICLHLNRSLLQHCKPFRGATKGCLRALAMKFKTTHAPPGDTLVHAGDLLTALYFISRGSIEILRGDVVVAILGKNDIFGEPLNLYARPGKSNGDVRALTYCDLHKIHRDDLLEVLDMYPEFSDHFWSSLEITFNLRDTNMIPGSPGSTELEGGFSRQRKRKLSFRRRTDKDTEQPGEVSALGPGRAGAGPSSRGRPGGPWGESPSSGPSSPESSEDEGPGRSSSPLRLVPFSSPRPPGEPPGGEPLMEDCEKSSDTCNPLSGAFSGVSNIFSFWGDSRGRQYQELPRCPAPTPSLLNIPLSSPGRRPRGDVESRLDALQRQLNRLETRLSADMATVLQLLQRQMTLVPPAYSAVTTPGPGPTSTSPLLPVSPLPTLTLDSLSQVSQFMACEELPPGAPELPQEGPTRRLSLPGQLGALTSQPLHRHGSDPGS
# Sequence of Cytochrome P450 2C9 (Homo sapiens) (P11712 whole entry, looked up): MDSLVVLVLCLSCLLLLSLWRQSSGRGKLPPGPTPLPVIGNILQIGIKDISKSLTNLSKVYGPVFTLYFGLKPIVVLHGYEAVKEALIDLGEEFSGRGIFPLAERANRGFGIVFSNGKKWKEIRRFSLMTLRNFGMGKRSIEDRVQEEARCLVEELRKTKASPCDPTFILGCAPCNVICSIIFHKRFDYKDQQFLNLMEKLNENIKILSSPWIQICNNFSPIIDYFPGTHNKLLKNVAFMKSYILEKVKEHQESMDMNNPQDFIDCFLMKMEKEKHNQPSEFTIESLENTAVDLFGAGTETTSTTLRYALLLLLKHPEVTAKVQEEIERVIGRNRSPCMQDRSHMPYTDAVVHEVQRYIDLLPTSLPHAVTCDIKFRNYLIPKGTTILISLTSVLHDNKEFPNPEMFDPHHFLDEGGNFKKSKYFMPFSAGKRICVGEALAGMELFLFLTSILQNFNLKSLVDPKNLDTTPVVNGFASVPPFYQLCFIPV
# Sequence of Cytochrome P450 1A2 (Homo sapiens) (P05177 whole entry, looked up): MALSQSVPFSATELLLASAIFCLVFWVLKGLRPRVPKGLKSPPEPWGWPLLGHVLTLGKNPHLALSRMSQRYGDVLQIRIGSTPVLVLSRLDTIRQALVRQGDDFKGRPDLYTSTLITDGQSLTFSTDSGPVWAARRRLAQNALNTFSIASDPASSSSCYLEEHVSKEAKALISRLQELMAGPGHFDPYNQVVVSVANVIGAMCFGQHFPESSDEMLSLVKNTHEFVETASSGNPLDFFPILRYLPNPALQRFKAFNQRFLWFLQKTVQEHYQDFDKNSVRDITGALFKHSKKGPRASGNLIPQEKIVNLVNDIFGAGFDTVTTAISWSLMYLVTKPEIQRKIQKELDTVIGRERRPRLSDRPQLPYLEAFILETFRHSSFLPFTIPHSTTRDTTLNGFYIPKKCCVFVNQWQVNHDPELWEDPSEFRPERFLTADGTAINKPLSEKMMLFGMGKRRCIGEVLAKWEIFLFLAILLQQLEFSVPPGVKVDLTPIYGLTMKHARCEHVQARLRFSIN
Compound,Potency [1],Potency [2],Potency [3],Potency [4],Potency [5]
O=C(/C=C/c1ccc(O)c(O)c1)O[C@@H]1C[C@](O)(C(=O)O)C[C@@H](O)[C@H]1O,80.9 µM (active),inactive,inactive,–,–
CCN(CC)CCOc1ccc2c(c1)C(=O)c1cc(OCCN(CC)CC)ccc1-2,inactive,inactive,inactive,inactive,–
C1CCC2OC2C1 (stereo unspecified),inactive,inactive,inactive,inactive,–
N#CCc1cccc(C(F)(F)F)c1,inactive,inactive,inactive,inactive,–
Cc1ccc(C(C)c2ccc(C)c(C)c2)cc1C,7.1 µM (active),11.2 µM (active),inactive,–,–
CCCCOCCOCCOCCOCCO,inactive,inactive,inactive,–,–
N#Cc1c(F)cccc1F,inactive,inactive,inactive,inactive,–
CCCCCCCCCCCCCCCC(=O)OC/C=C(C)/C=C/C=C(C)/C=C/C1=C(C)CCCC1(C)C,39.9 µM (active),35.6 µM (active),inactive,–,–
NCCCN(CCO)CCO,inactive,inactive,inactive,inactive,–
CCN(CC)C(C)=O,inactive,inactive,inactive,inactive,–
CC(C)(C)c1ccc(S)cc1,50.2 µM (active),31.7 µM (active),inactive,inactive,–
Cc1ccc(O)c([C@H](CCN(C(C)C)C(C)C)c2ccccc2)c1,24.5 µM (active),–,–,–,inactive
CCCCCCCCCCCCC(=O)O,71.3 µM (active),inactive,inactive,inactive,–
CN1CCN(C2=Nc3cc(Cl)ccc3Nc3ccccc32)CC1,inactive,–,–,–,inactive
COCCCCCCCCOCCC[Si](C)(O[Si](C)(C)C)O[Si](C)(C)C,56.4 µM (active),35.6 µM (active),–,3.56 µM (active),–
